Values without a mark were called inactive. For some of these results: Results with a measured potency or affinity are listed apart. Activity calls are given as the source filed them. Unless noted, the rule behind the calls is not given here.

20 molecules from PubChem BioAssay can be followed below.

A short description of experiment [1]: antimalarial activity against Dd2 strain (AID 2302;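 active = growth inhibition above 50% at the single 2 µM test dose, taken to imply half-maximal potency below 2 µM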;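 note: 0% = DMSO untreated growth and 100% = chloroquine plus artemisinin killed control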). The following applies: P. falciparum Dd2 in RBCs, LDH growth readout, 72 h; at 2 µM; stronger effect = higher value.
A short description of experiment [2]: human hepatoma cell viability loss – ATP luminescence, cytotoxicity control for P. falciparum antimalarial project, primary screen (AID 2303;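 active = inhibition above 50%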;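 note: 0% = DMSO wells and 100% = digitonin-killed cells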). The settings on record: HepG2 viability, 24-48 h, at 10 µM, stronger effect = higher value.
Experiment [3] concerns the target L-lactate dehydrogenase (Plasmodium falciparum (isolate CDC / Honduras)) (UniProt Q27743). The experiment in a line: PfLDH activity inhibition – cell lysate, 3D7 strain, counter-screen for P. falciparum growth inhibition project (AID 2304).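 Note: 0% = vehicle and 100% = reference inhibitor.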 The settings on record: P. falciparum 3D7 crude extract, LDH APAD/NBT absorbance; at 2 µM; stronger effect = higher value. (Counterscreens check selectivity or assay interference.)

Experiment [4] can be described thus: inhibition of 3D7 malaria parasite growth – strain 3D7 (AID 2306).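 Note: 0% = DMSO wells and 100% = chloroquine plus artemisinin control wells.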 The following applies: P. falciparum 3D7 erythrocytic growth, LDH absorbance, 72 h; at 2 µM; stronger effect = higher value.
The target of experiment [5] is Calcium-dependent protein kinase 1 (Plasmodium falciparum (isolate 3D7)) (UniProt P62344). Briefly: PfCDPK1 kinase inhibitors, biochemical, TCAMS library (AID 1159585; cut-off not given, nearly all actives have IC50 up to about 0.98 µM;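 note: inhibitors leave more ATP so luminescence rises with inhibition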). The settings on record: recombinant PfCDPK1, Kinase-Glo ATP depletion luminescence. In general terms: Kinase-Glo reads ATP consumption through a luciferase reaction.
Experiment [6] has as its target Plasmodium falciparum protein kinase 6 (PK6, PF3D7_1337100) (UniProt Q8IDW1). The experiment in a line: PfPK6 kinase inhibitors, biochemical, TCAMS library (AID 1159586). The settings on record: recombinant PfPK6, Kinase-Glo ATP depletion luminescence.
For experiment [7], the target named is Protein kinase 7 (PK7), Plasmodium falciparum 3D7 (PF3D7_0213400) (UniProt Q7YTF7). The experiment in a line: inhibition of Plasmodium PK7 catalytic activity – biochemical, TCAMS antimalarial set, Kinase-Glo luminescence (AID 1159587). The settings on record: recombinant PfPK7, Kinase-Glo ATP depletion luminescence.
Experiment [8] has as its target Calcium-dependent protein kinase 4 (Plasmodium falciparum (isolate 3D7)) (UniProt Q8IBS5). The experiment in a line: PfCDPK4 kinase inhibitors, biochemical, TCAMS library (AID 1159588; cut-off not given, nearly all actives have IC50 up to about 0.91 µM). The following applies: recombinant PfCDPK4, Kinase-Glo ATP depletion luminescence.

Protein kinase 7 (PK7), Plasmodium falciparum 3D7 (PF3D7_0213400), sequence (Q7YTF7 1-343): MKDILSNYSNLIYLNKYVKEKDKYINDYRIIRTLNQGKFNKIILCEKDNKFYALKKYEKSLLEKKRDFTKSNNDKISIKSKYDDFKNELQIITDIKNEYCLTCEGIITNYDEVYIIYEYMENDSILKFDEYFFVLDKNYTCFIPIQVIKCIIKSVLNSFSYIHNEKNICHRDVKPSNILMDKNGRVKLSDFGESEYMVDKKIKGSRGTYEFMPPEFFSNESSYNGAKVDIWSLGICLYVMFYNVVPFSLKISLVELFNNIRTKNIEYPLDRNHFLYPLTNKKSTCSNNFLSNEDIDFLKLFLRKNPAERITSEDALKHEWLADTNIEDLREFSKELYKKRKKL
Calcium-dependent protein kinase 1 (Plasmodium falciparum (isolate 3D7)), sequence (P62344 whole entry, looked up): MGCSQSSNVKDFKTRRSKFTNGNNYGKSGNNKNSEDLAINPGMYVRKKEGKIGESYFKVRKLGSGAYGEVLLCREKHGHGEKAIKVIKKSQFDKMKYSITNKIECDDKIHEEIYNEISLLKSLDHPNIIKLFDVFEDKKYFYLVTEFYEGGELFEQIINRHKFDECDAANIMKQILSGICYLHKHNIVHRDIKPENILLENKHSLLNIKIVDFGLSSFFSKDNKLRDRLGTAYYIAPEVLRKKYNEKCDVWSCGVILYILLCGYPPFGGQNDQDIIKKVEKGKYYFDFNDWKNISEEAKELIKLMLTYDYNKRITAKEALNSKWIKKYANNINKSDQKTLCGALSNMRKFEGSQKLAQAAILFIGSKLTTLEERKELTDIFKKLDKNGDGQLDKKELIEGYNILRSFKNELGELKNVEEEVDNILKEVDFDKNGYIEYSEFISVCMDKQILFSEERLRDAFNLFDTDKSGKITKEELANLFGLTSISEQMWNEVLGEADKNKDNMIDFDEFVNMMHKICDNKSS
Calcium-dependent protein kinase 4 (Plasmodium falciparum (isolate 3D7)), sequence (Q8IBS5 whole entry, looked up): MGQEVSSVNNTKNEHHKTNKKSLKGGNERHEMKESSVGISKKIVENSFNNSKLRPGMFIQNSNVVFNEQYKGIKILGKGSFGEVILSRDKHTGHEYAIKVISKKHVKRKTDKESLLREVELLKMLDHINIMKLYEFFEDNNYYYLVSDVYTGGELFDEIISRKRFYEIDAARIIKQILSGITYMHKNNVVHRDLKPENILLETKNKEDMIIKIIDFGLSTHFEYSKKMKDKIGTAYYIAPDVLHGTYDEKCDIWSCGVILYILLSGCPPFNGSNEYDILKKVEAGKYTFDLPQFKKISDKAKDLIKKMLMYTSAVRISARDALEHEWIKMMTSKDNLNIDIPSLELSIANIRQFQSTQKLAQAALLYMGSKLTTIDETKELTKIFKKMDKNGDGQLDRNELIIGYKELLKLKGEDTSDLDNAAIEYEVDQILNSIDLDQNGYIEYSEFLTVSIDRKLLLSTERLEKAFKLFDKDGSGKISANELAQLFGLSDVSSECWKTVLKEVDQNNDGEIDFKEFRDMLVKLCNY
L-lactate dehydrogenase (Plasmodium falciparum (isolate CDC / Honduras)), sequence (Q27743 whole entry, looked up): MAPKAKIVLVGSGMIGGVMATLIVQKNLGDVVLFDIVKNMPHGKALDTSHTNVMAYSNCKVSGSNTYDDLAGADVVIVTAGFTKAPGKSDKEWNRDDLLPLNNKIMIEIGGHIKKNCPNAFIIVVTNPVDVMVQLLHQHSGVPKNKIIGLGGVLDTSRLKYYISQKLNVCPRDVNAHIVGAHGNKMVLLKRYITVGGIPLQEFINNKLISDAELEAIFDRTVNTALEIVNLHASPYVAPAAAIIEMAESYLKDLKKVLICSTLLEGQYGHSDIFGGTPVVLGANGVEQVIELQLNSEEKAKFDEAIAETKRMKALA
Plasmodium falciparum protein kinase 6 (PK6, PF3D7_1337100), sequence (Q8IDW1 1-305): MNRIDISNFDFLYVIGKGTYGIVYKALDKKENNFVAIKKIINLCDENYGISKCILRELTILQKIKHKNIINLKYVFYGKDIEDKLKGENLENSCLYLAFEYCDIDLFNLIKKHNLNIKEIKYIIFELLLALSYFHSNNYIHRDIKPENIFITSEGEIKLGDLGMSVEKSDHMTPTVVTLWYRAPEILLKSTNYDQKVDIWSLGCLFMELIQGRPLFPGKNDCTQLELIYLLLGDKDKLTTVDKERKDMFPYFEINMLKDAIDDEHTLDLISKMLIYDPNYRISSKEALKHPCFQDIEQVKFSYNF

Consider `O=C(/C=C/c1ccccc1O)NCCCCCN1CCC(c2c[nH]c3ccccc23)CC1`, for which the growth inhibition in experiment [1] was 1%; in experiment [4] it was 95% (active). Besides, the results for the inhibition in experiment [2] and in experiment [3] were 7% and -5%, respectively. The result in experiment [5], in experiment [6], in experiment [7] and in experiment [8] was inactive.
With `CNc1ccc(CNCc2ccc(-c3ccc(-c4nc5c(C)cccc5[nH]4)cc3)cc2)cc1`, the results for the growth inhibition in experiment [1] and in experiment [4] were 92% (active) and 100% (active), respectively. For the same molecule, the inhibition (usually the drop in the measured response relative to a control, in per cent) is 35% in experiment [2] and -8% in experiment [3]. In addition, the outcome in experiment [5], in experiment [6], in experiment [7] and in experiment [8] was inactive.
Turning to `CCOc1ccc2c(c1)OC(c1ccccc1)(C(F)(F)F)NC2=O` (stereo not given), the growth inhibition in experiment [1] was 98% (active); in experiment [4] it was 100% (active). The inhibition in experiment [2] was -7%; in experiment [3], -2%. For the same molecule, the outcome in experiment [5], in experiment [6], in experiment [7] and in experiment [8] was inactive.
Turning to `Cc1cccc2[nH]c(-c3cccc(-c4ccc(NC(=O)Nc5ccc(F)c(F)c5F)cc4)c3)nc12`, the growth inhibition is 100% (active) in experiment [1] and 101% (active) in experiment [4]. The inhibition in experiment [2] was 61% (active); in experiment [3] it was -4%. In addition, the result in experiment [5], in experiment [6], in experiment [7] and in experiment [8] was inactive.
For `CCCc1cc(=O)[nH]c(-n2nc(C)cc2NC(=O)CC(c2ccccc2)c2ccccc2)n1`, the growth inhibition is 88% (active) in experiment [1] and 97% (active) in experiment [4]. The inhibition is 39% in experiment [2] and 4% in experiment [3]. In addition, the outcome in experiment [5], in experiment [6], in experiment [7] and in experiment [8] was inactive.
Regarding `O=[N+]([O-])c1cc(/C=N/Nc2nc3ccccc3[nH]2)ccc1O`, the growth inhibition is 14% in experiment [1] and 98% (active) in experiment [4]. The inhibition in experiment [2] was -7%; in experiment [3], -5%. In addition, the result in experiment [5], in experiment [6], in experiment [7] and in experiment [8] was inactive.
Turning to `CC1Cc2ccccc2N1S(=O)(=O)c1cccc(C(=O)Nc2nc(-c3ccccn3)cs2)c1` (stereo not given), the growth inhibition in experiment [1] is 77% (active); in experiment [4], 84% (active). In addition, the inhibition in experiment [2] is 32%; in experiment [3], -2%. For the same molecule, the result in experiment [5], in experiment [6], in experiment [7] and in experiment [8] was inactive.
On to `CS(=O)(=O)CCNCc1nc(-c2ccc3c(=O)[nH]cnc3c2)cs1`, for which the growth inhibition in experiment [1] is 96% (active); in experiment [4], 86% (active). The figures for the inhibition in experiment [2] and in experiment [3] were 81% (active) and 0%, respectively. The outcome in experiment [5], in experiment [6], in experiment [7] and in experiment [8] was inactive.
Turning to `CC(C)NCc1ccc(-c2cccc(NC(=O)c3ccc(C#N)cc3)c2)cc1`, the growth inhibition in experiment [1] is 19%; in experiment [4], 100% (active). Moreover, the inhibition is 8% in experiment [2] and 4% in experiment [3]. The outcome in experiment [5], in experiment [6], in experiment [7] and in experiment [8] was inactive.
As for `COc1ccccc1N1CCN(Cc2c(NC(C)=O)sc(C)c2C)CC1`, the growth inhibition in experiment [1] is 80% (active); in experiment [4], 95% (active). Besides, the inhibition in experiment [2] is 9%; in experiment [3] it was 3%. The outcome in experiment [5], in experiment [6], in experiment [7] and in experiment [8] was inactive.
Regarding `CNC(=O)/C=C/c1cc(NC(=O)Nc2ccnc3c(Br)cccc23)ccc1OC`, the growth inhibition in experiment [1] was 68% (active); in experiment [4] it was 95% (active). Moreover, the figures for the inhibition in experiment [2] and in experiment [3] were 12% and 1%, respectively. Also, the result in experiment [5], in experiment [6], in experiment [7] and in experiment [8] was inactive.
Regarding `COc1ccc(CCn2c(=N)c(C(=O)NCc3cccnc3)cc3c(=O)n4ccccc4nc32)cc1`, the growth inhibition in experiment [1] was 5%; in experiment [4], 98% (active). Also, the inhibition in experiment [2] is 16%; in experiment [3], -2%. The outcome in experiment [5], in experiment [6], in experiment [7] and in experiment [8] was inactive.
In the case of `c1cc(CN2CCCCC2)cc(-c2ccc(-c3nc4ccccc4[nH]3)cc2)c1`, the values for the growth inhibition in experiment [1] and in experiment [4] were 88% (active) and 101% (active), respectively. The figures for the inhibition in experiment [2] and in experiment [3] were 9% and -2%, respectively. The outcome in experiment [5], in experiment [6], in experiment [7] and in experiment [8] was inactive.
As for `N#Cc1cncc(-c2nc3c(N4CCCC(N)C4)cccc3n2CCNCc2ccccc2)c1` (stereo not given), the growth inhibition is 1% in experiment [1] and 101% (active) in experiment [4]. Besides, the inhibition was 8% in experiment [2] and -1% in experiment [3]. For the same molecule, the result in experiment [5], in experiment [6], in experiment [7] and in experiment [8] was inactive.
On to `Cn1cnc2c(Nc3ccncc3)nc(-c3ccc4ccccc4c3)nc21`, for which the growth inhibition in experiment [1] was 66% (active); in experiment [4], 96% (active). The values for the inhibition in experiment [2] and in experiment [3] were 55% (active) and 7%, respectively. For the same molecule, the result in experiment [5], in experiment [6], in experiment [7] and in experiment [8] was inactive.
As to `NC1=NC(C=Cc2ccccc2)N(OCCCCCCON2C(N)=NC(N)=NC2C=Cc2ccccc2)C(N)=N1` (stereo not given), the growth inhibition was 94% (active) in experiment [1] and 97% (active) in experiment [4]. Besides, the inhibition in experiment [2] was 17%; in experiment [3] it was 3%. Further, the result in experiment [5], in experiment [6], in experiment [7] and in experiment [8] was inactive.
As to `COc1ccc2nccc([C@@H](O)CN3CCC(NC/C=C/c4cccnc4)CC3)c2c1`, the values for the growth inhibition in experiment [1] and in experiment [4] were 19% and 100% (active), respectively. Moreover, the figures for the inhibition in experiment [2] and in experiment [3] were -7% and -2%, respectively. Further, the result in experiment [5], in experiment [6], in experiment [7] and in experiment [8] was inactive.
In the case of `COc1ccc(C(=O)Nc2cc(Br)c3c(c2)CNCC3)cc1C(F)(F)F`, the growth inhibition in experiment [1] was 4%; in experiment [4], 90% (active). The inhibition in experiment [2] was 13%; in experiment [3], 8%. The outcome in experiment [5], in experiment [6], in experiment [7] and in experiment [8] was inactive.
Regarding `CC(C)COc1ccc(Cl)cc1Cc1ccc(-c2nc3ccc(F)cc3[nH]2)o1`, the growth inhibition in experiment [1] was 49%; in experiment [4] it was 97% (active). Besides, the results for the inhibition in experiment [2] and in experiment [3] were 35% and 6%, respectively. For the same molecule, the outcome in experiment [5], in experiment [6], in experiment [7] and in experiment [8] was inactive.
Take `C[C@H](Cc1ccc(C[C@@H](C)NC[C@H](O)c2cccc(Cl)c2)cc1)NC[C@H](O)COc1ccccc1`: the growth inhibition was 60% (active) in experiment [1] and 96% (active) in experiment [4]. Further, the inhibition was 99% (active) in experiment [2] and -2% in experiment [3]. The outcome in experiment [5], in experiment [6], in experiment [7] and in experiment [8] was inactive.
